Compounds with a hit are over-represented: about 1.5% of the library has one in this group of screens.
TLR4 MyD88 comp: TLR4-MyD88 interaction inhibition in cells; HeLa CL3-4 TLR4/MyD88 BLA complementation, FRET ratio; inhibition, % at 8.4 µM; 200,000 tested, 0.18% active; AID 861; in the data active = inhibition above about 25%;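 note: 0% = vehicle and 100% = reference inhibitor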
Target sequence (O00206 whole entry, looked up): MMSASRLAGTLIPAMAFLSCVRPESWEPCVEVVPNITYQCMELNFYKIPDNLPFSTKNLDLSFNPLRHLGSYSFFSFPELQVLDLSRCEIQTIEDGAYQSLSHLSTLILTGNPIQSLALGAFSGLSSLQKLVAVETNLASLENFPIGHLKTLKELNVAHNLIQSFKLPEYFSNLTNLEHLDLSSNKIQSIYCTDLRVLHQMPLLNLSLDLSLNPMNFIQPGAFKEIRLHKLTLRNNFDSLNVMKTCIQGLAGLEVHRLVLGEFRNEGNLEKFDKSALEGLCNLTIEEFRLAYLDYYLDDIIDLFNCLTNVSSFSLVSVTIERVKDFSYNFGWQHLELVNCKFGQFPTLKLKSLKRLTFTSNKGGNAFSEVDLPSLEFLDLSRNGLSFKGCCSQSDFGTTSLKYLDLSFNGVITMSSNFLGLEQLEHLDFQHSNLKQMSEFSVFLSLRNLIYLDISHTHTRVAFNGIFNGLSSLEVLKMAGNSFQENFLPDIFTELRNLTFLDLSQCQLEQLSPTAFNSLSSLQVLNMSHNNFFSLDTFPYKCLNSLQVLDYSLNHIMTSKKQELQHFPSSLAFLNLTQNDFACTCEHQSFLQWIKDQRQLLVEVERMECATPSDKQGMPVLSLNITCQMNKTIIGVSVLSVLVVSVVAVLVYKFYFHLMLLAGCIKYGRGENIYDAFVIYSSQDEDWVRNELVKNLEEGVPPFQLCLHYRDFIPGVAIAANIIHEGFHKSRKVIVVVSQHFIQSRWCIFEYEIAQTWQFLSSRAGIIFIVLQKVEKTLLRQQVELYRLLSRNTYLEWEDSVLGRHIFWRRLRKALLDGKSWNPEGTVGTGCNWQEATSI
Target sequence (Q99836 whole entry, looked up): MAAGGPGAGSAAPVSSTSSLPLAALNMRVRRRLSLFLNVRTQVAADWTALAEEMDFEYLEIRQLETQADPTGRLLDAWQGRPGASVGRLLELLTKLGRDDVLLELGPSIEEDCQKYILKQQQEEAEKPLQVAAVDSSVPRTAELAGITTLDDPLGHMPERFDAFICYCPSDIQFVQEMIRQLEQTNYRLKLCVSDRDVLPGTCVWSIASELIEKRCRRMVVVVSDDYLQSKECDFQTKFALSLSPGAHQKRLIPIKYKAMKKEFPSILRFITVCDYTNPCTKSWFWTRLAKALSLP
NOD2-RIPK2 inh: blocks binding of human NOD2 to RIPK2 | CHO BLA complementation NOD2-RIPK2, CCF4 ratio | inhibition, % at 4.98 µM | 360,000 tested, 0.38% active; in the data active = inhibition above about 21%;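 note: 0% = vehicle only and 100% = reference blocker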
TLR9-MyD88 block: inhibitors of human TLR9-MyD88 binding | Q9NR96+Q99836 | CHO BLA complementation TLR9-MyD88, CCF4 FRET ratio | inhibition, % at 4.98 µM | 340,000 tested, 0.21% active;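 active = inhibition above the mean over all tested compounds plus 3 SD, cut at about 21% in these data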;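 note: 0% = DMSO only wells and 100% = clavulanate BLA inhibitor control wells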
Myeloid diff 2: promotes myeloid progenitor differentiation; ER-HoxA9 myeloid progenitors, lysozyme-GFP differentiation, flow cytometry; calls only at 10 µM; 360,000 tested, 1% active;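 active = normalized GFP-positive differentiation at or above the plate's own cutoff, the solvent-only control mean plus 3 SD; inconclusive = no clear call, values can overlap the other calls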;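 note: cells exposed to compound for four days before flow analysis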
The depositor's hits bear a star; i = inactive; ? = inconclusive; . = no result given; + = active, no number; ! = not active in a repeat.

SMILES	TLR4 MyD88 comp	NOD2-RIPK2 inh	TLR9-MyD88 block	Myeloid diff 2
COC(=O)c1ccccc1NC(=O)[C@@H]1CCC(=O)N1C1OC(=O)c2c1ccc(OC)c2OC (stereo not given in full)	.	-9	-8	+
O=S(=O)(c1cccs1)N1CCN(c2ccc(O)cc2)CC1	.	0	-3	+
CC(C)Cn1c(=O)c(C(=O)Nc2ccncc2)c(O)c2ccccc21	.	-2	1	+
N#Cc1ccccc1S(=O)(=O)N1CCN(C(=O)CN(Cc2ccco2)Cc2cccs2)CC1	.	3	9	i
CC(=O)Nc1ccc(S(=O)(=O)N(C)CC(=O)OC(C)C(=O)NC2(C#N)CCCCC2)cc1 (stereo not given)	.	-23	6	i
CC(C(=O)NC1CCCC1)n1c(C2CC2)nc2ccccc21 (stereo not given)	.	-8	.	i
COc1ccc(NC(=O)c2sc3nc(-c4cccnc4)ccc3c2N)cc1OC	.	-14	-4	i
CCCCCCCCN1C(=O)[C@H](CC(=O)N2CCSCC2)C[C@@]2(C(=O)OC)CCCCC=C12	.	-3	.	i
CC(C)NC(=S)N/N=C/c1c[nH]c2ccccc12	8	-2	-4	i
Cc1nc(S/C(=C/c2ccc(-c3cccc(Cl)c3)o2)C(=O)O)n[nH]1	3	3	-6	+
CC1C/C(=C/c2ccncc2)C(=O)/C(=C/c2ccncc2)C1 (stereo not given)	6	6	-2	i
Nc1ccc(S(=O)(=O)Nc2nccc(/C=C/c3cccc([N+](=O)[O-])c3)n2)cc1	.	10	-5	i
CN(C)c1ccc(-c2csc(C(O)c3cccc(Cl)c3)n2)cc1 (stereo not given)	.	6	.	i
O=C(NC12CC3CC(CC(C3)C1)C2)c1ccc(N2CCNCC2)c([N+](=O)[O-])c1	.	15	-2	+
O=C(Nc1ccc2c(c1)CCCN2C(=O)c1cccs1)c1ccccc1	.	-7	-4	+
CCN(C(=O)CN1C(=O)NC2(CCCC2)C1=O)c1nc2c(C)cccc2s1	.	-2	0	i
O=C(Nc1ccc(-c2noc(COc3ccccc3Cl)n2)cc1)c1ccco1	-4	-3	9	+
COc1cc(/C=C/C(=O)O)cc(OC)c1O	.	-11	-28	+
COc1ccc(C(=O)N=c2sc3c(C)ccc(OC)c3n2C)cc1	-9	-8	-9	+
O=S(=O)(c1ccccc1)N1CN(c2ccc(F)cc2F)c2nc3ccccc3nc21	.	5	.	i
CC1CC(NC(=O)c2c(O)nc3sccn3c2=O)CC(C)(C)C1 (stereo not given)	.	-5	4	+
COCC(=O)N(C)C[C@@H]1Oc2cc(-c3ccc(F)cc3)ccc2S(=O)(=O)N([C@H](C)CO)C[C@H]1C	.	-4	5	i
O=C1COc2ccc(-c3csc(=Nc4ccc(OC(F)F)cc4)n3CC3CCCO3)cc2N1 (stereo not given)	10	-2	-5	i
Cc1cc(C)c(CSc2ncc(-c3ccc([N+](=O)[O-])cc3)[nH]2)c(C)c1	14	41*	17	i
CCCCn1nnnc1C(c1cc2ccccc2o1)N1CCN(c2ccncc2)CC1 (stereo not given)	.	-4	.	i
SMILES	TLR4 MyD88 comp	NOD2-RIPK2 inh	TLR9-MyD88 block	Myeloid diff 2
Cc1[nH]c(=O)[nH]c(=O)c1NC(=O)c1sc2nc3c(C)cccc3cc2c1N	-4	-9	-2	+
CCCNC(=O)Cn1c(=O)/c(=C/c2ccc(-c3ccc([N+](=O)[O-])cc3)o2)s/c1=C\C(=O)C(C)(C)C	.	0	5	+
CC1(C(=O)NC2CCc3ccccc32)CCN1CCc1ccccc1 (stereo not given)	.	12	.	i
Cc1noc(NC(=O)c2ccccc2Cl)c1C#N	2	11	13	i
COCCn1c(N)c(C(=O)NCC2CCCO2)c2nc3ccccc3nc21 (stereo not given)	-10	-1	8	i
CCOc1ccccc1C1C(C#N)=C(N)SC(N)=C1C#N	6	10	4	+
CCOc1ccc2nc(NCCNC(=O)CC)c(C#N)cc2c1	10	8	12	+
CCC(C)NC(=S)Nc1ccc2nc(N3CCOCC3)cc(C)c2c1 (stereo not given)	.	1	-2	i
CN(C)c1ccc(/C=C(\C#N)C(=O)Nc2nc3c(s2)CCN(Cc2ccccc2)C3)cc1	5	9	8	+
CCC(C)(C)C1CCc2nc3ccccc3c(C(=O)OC(C)C(=O)Nc3c(C)n(C)n(-c4ccccc4)c3=O)c2C1 (stereo not given)	5	12	0	+
COC(=O)CS(=O)(=O)c1nnc([C@H](Cc2ccccc2)NC(=O)OC(C)(C)C)o1	8	46*	-2	i
Cc1csc(-c2nc3ccccc3n2C(C(=O)Nc2c(C)cccc2C)C2CC2)c1 (stereo not given)	.	-2	.	i
O=C(/C(=C/c1ccc(Cl)cc1)c1nc2ccccc2[nH]1)c1ccccc1	5	-10	4	+
NC(=O)C1(N2CCCCC2)CCN(C(=O)c2cccs2)CC1	-15	4	6	+
COC(=O)c1c(NC(=O)CSc2n[nH]c(N)n2)sc(C)c1C	-11	-7	-1	i
CCCCOCCCn1c(-c2ccco2)nc2nc3ccccc3nc21	-4	4	-3	+
COc1ccc(Cn2cc(CN3CC(N(C)C)CS3(=O)=O)nn2)cc1 (stereo not given)	.	-16	.	i
CCN(CC)CC(C)(C)C(=O)/C=C/c1ccc(/C=C/C(=O)C(C)(C)CN(CC)CC)cc1	.	84*	21	?
O=[N+]([O-])c1ccc(N/N=C/c2sc(N3CCOCC3)nc2-c2ccccc2)c(S(=O)(=O)Nc2ccc(Cl)cc2)c1	6	-2	-5	+
Cc1ccc2oc(-c3ccc(NC(=O)c4ccncc4)cc3O)nc2c1	4	-5	2	+
COc1ccc(-c2c(C(=O)c3ccc(Br)cc3)[nH]c(N)c2C(=O)c2ccccc2)cc1OC	.	9	.	+
C[C@H]1C=C(C(=O)N2CCOCC2)O[C@@H](OCc2ccc(CO)cc2)C1	-1	8	4	+
CC(C)C1C(=O)N(Cc2cn(CC3CCCCC3)nn2)CCS(=O)(=O)N1Cc1ccc(-c2cccc(CO)c2)cc1 (stereo not given)	.	1	0	i
CC(C)(C)S(=O)N1Cc2cc(C(=O)N[C@@H]3CCN(Cc4ccccc4)C3)nc(-c3cccc(-c4cc5ccccc5o4)c3)c2[C@@H]1CCO (stereo not given in full)	.	-4	.	i
COc1ccc(S(=O)(=O)Cc2ccccc2)cc1N	3	3	-3	+
Cc1ccc(NC(=O)c2nnn(CC(=O)Nc3ccccc3)c2N)cc1C	10	12	-8	+
C=CCc1cccc(/C=N/NC(=O)CCC(=O)Nc2ccc(F)cc2)c1O	16	-9	13	+
Cc1c2cc(O)c(=O)cc-2oc2cc(O)c(O)cc12	4	-7	-11	+
S=C(NCCCCN(Cc1ccc(Cl)cc1)c1ccc(Br)cn1)NCCCc1cnc[nH]1	.	13	.	i

Compound activity: PubChem BioAssay, several laboratories
